Reference: PubChem BioAssay (NCI)
Compounds without any hit were thinned out: in the full panel of roughly 79,000, 15% have a hit. Unmarked numbers belong to inactive results. Active and inactive are the calls of the source. Rule as the data show it: active = growth inhibition above about 70%; inactive = the rest.

How the values were obtained:
[1] = NCI Yeast Anticancer Drug Screen. Data for the rad50 strain (AID 155);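 also: 0% = growth of vehicle-only cultures of the same strain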; settings: S. cerevisiae rad50 strain growth inhibition, stronger effect = higher value
Method in brief: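 A DNA repair-deficient yeast mutant serves as the test organism; compound-induced growth inhibition is calculated against vehicle-treated cells.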

[2] = NCI Yeast Anticancer Drug Screen. Data for the mec2-1 strain (AID 157); settings: S. cerevisiae mec2-1 strain, stronger effect = higher value
Method in brief: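 Using mec2-1 yeast: add compound, measure growth, express inhibition versus vehicle-treated cultures.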

[3] = NCI Yeast Anticancer Drug Screen. Data for the sgs1 mgt1 strain (AID 161);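 also: 0% = growth of cultures given vehicle only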; settings: S. cerevisiae sgs1 mgt1 strain, stronger effect = higher value
Method in brief: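 Yeast cells carrying a defined DNA-repair defect were exposed to test compounds. Growth inhibition was measured relative to vehicle-treated controls.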

[4] = NCI Yeast Anticancer Drug Screen. Data for the cln2 rad14 strain (AID 165);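 also: 0% = growth equal to vehicle treated cultures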; settings: S. cerevisiae cln2 rad14 strain, stronger effect = higher value
Method in brief: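 Yeast strain cln2 rad14, bearing defects in cell cycle control and DNA repair, serves as the test system; values reflect growth inhibition compared with vehicle.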

[5] = NCI Yeast Anticancer Drug Screen. Data for the bub3 strain (AID 167); settings: S. cerevisiae bub3 mutant strain, stronger effect = higher value
Method in brief: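 Inhibition values come from growth of compound-treated mutant yeast normalised to vehicle-treated controls.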

[6] = NCI Yeast Anticancer Drug Screen. Data for the mlh1 rad18 strain (AID 175); settings: S. cerevisiae mlh1 rad18 strain growth inhibition, stronger effect = higher value
Method in brief: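 Steps: expose repair-defective yeast to compound; measure growth; express inhibition against vehicle-treated controls.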

[7] = at 5.0 µM (retest, dose inferred, filed as 0.5)
[8] = at 50.0 µM (retest, dose inferred, filed as 5.0)

Compound | growth inhibition [1, 7] [%] | growth inhibition [1, 8] | growth inhibition ([1]; at 50.0 µM) | growth inhibition [2, 7] [%] | growth inhibition [2, 8] | growth inhibition ([2]; at 50.0 µM) | growth inhibition [3, 7] [%] | growth inhibition [3, 8] | growth inhibition ([3]; at 50.0 µM) | growth inhibition [4, 7] [%] | growth inhibition [4, 8] | growth inhibition ([4]; at 50.0 µM) | growth inhibition [5, 7] [%] | growth inhibition [5, 8] | growth inhibition ([5]; at 50.0 µM) | growth inhibition [6, 7] [%] | growth inhibition [6, 8] | growth inhibition ([6]; at 50.0 µM)
O=C1SCCN1/N=C/c1ccc([N+](=O)[O-])o1 | 30 | 85% (active) | 85.8% (active) | 13 | 82% (active) | 65.3% | 34 | 92% (active) | 93.3% (active) | 2 | 68% | 50.7% | 10 | 80% (active) | 64.6% | 51 | 94% (active) | 92% (active)
OCC(O)C(OC1OC(CO)C(O)C(O)C1O)C(O)C(/C=N/Nc1ccc(Br)cc1)=N/Nc1ccc(Br)cc1 (stereo not given) | -3 | 98% (active) | 99.3% (active) | -11 | 98% (active) | 98.5% (active) | 2 | 99% (active) | 98.5% (active) | -41 | 99% (active) | 98.9% (active) | 23 | 99% (active) | 97.9% (active) | 13 | 98% (active) | 98.5% (active)
CCCCCCCCCCCCCCCCC1CCc2ccccc21 (stereo not given) | 4 | 4% | 56.8% | -2 | -6% | 64.3% | 11 | 13% | 79.4% (active) | 23 | 28% | 89.8% (active) | 38 | 39% | 75.8% (active) | -2 | 11% | 86% (active)
O=C(c1ccco1)N(C(=S)N1CCN(c2ccccn2)CC1)c1ccccc1 | 3 | 76% (active) | 77.2% (active) | 8 | 51% | 47.4% | -1 | 71% (active) | 63.4% | 31 | 53% | 36.5% | -2 | 60% | 53% | -2 | 78% (active) | 57.4%
Clc1ccc(N=Cc2c3ccccc3cc3ccccc23)c(Cl)c1 | 0 | -3% | 79.7% (active) | 3 | 2% | 85.4% (active) | -5 | 5% | 87.4% (active) | 15 | 22% | 31% | 2 | 29% | 79.5% (active) | -7 | 44% | 77.5% (active)
CCCCNC(=S)NC1C2CC3CC(C2)CC1C3 (stereo not given) | -8 | 78% (active) | 97.4% (active) | -4 | 64% | 98.5% (active) | -4 | 90% (active) | 97.9% (active) | 0 | 39% | 92.2% (active) | -8 | 24% | 90.4% (active) | -13 | 93% (active) | 97.2% (active)
CCCOc1ccc(-c2nc(-c3ccc(N=Cc4ccc(N(CCOS(C)(=O)=O)CCOS(C)(=O)=O)cc4C)cc3)cs2)cc1 | 13 | 82% (active) | 84.7% (active) | 7 | 83% (active) | 76.8% (active) | 8 | 89% (active) | 46.5% | 7 | 53% | 24.6% | -3 | 2% | 37% | 50 | 95% (active) | 92.4% (active)
O=C(O/N=C1/CCCC/C1=C\c1ccccc1)c1ccccc1 | 24 | 86% (active) | 76.2% (active) | 17 | 95% (active) | 88.3% (active) | 51 | 94% (active) | 85.8% (active) | 47 | 97% (active) | 87% (active) | 53 | 94% (active) | 81.1% (active) | 19 | 82% (active) | 81.7% (active)
C[CH2][Ge]([CH2]C)([CH2]C)[O]C(=O)C([O][Ge]([CH2]C)([CH2]C)[CH2]C)c1ccccc1 (stereo not given) | 15 | 15% | 91.2% (active) | 6 | 6% | 93% (active) | 13 | 13% | 91.3% (active) | 15 | 15% | 89.5% (active) | 5 | 5% | 90.6% (active) | 23 | 23% | 89.5% (active)
Oc1ccccc1/C=N/NC(=S)NC12CC3CC(CC(C3)C1)C2 | 7 | 19% | 81.3% (active) | 14 | 11% | 29.6% | 27 | 19% | 64.4% | -38 | 20% | 31.1% | 21 | 21% | 42.8% | 10 | 41% | 85.9% (active)
